Data from PubChem BioAssay AID651820 (National Center for Advancing Translational Sciences (NCATS), 2012).
Screen size: about 340,000 compounds; about 12,000 (3.5%) were called active. Another 18% or so got no clear call; they are omitted. This is one part of a sample in which actives are shown more often than they occur. Unmarked numbers belong to inactive results. Calls follow the shape of the dose curve; as a rule, active = well fitted inhibition curve with a large enough effect; inconclusive = small, poorly fitted or top-dose-only effect, or another doubt; inactive = no such curve, though single readings can be large or run the other way.

assay: qHTS Assay for Inhibitors of Hepatitis C Virus (HCV); settings: Huh7.5.1 HCVcc-Cre infection, luciferase reporter, 44 h; series mostly up to 41.8 µM; activity change, negative = inhibition: at the top concentration
Outline: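 Luciferase read-out (15 sec integration) after a 15 min room-temperature substrate step quantifies HCVcc-Cre infection. Cells, 1,000 per well, had compound added 4 h post-plating, then virus at ~0.5 moi, and were cultured 44 h.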
% is scaled to controls: 0 for no effect and ±100 for the full control effect; potency is read from the fitted curve at half-maximal effect.

Compound	activity change, negative = inhibition	Potency
Cc1cc(OCCCC(=O)NCCN2C(=O)S/C(=C\c3cccnc3)C2=O)ccc1Cl		10 µM (active)
COc1ccc(CCN(C)C(=O)C2CCCN(Cc3ccc(OC)c(OC)c3)C2)cc1OC (stereo not drawn)	2.61%	
COc1ccc(S(=O)(=O)N2CCOCC2)cc1NC(=O)CC1CC2CCC1C2 (stereo not drawn)	2.91%	
COC(=O)C1CC2=C(CC(C)(C)CC2=O)N(c2ccccc2)C1=O (stereo not drawn)	32.1%	
C=CCn1c(=O)n(C)c2c(=O)n(C)c(=O)n(C)c21	12.5%	
O=S1(=O)CCOC[C@H](Cc2ccccc2)N1Cc1ccccc1Br	-7.83%	
COc1ccc([C@H]2CC(=O)C=C(/C=C/c3ccccc3)C2)cc1	1.94%	
CSCc1cc(N(C)C)nc(SCc2ccc(Cl)cc2Cl)n1		8.91 µM (active)
Cc1ccc(S(=O)(=O)CCC(=O)OCC(=O)NCCc2ccc(S(N)(=O)=O)cc2)cc1	19.7%	
O=C(Cn1cnc2ccccc2c1=O)NNC(=O)c1ccccc1F	17.9%	
O=C(NC(Nc1nc2ccc([N+](=O)[O-])cc2s1)(C(F)(F)F)C(F)(F)F)c1ccccc1		0.562 µM (active)
Cc1cc(=O)oc2ccc(OCC(=O)O)cc12	11%	
CC(C)CN(C(=O)COC(=O)c1ccc2ccccc2c1)c1c(N)n(Cc2ccccc2)c(=O)[nH]c1=O	-2.77%	
c1ccc2c(c1)OC1OC2Oc2ccccc21	30.9%	
CCCCn1c(N)c(N(CCOC)C(=O)c2cccc(S(=O)(=O)N3CCCCC3)c2)c(=O)[nH]c1=O	9.94%	
COc1cccc(CNC(C)C(=O)Nc2ccc(S(=O)(=O)N3CCCC3)cc2)c1 (stereo not drawn)	-22%	
COc1ccc(OC)c(-c2csc(NC(=O)C3=NNC(=O)CC3)n2)c1		0.891 µM (active)
CN=C(Nc1cccc(S(=O)(=O)N2CCOCC2)c1)c1ccccc1	-0.947%	
CCOC(=O)c1c(C)[nH]c2c1-c1ccccc1C(=O)C2=O		2.51 µM (active)
Cc1cc2cc(CNC(=O)c3ccc(S(=O)(=O)N4CCOCC4)cc3)ccc2[nH]1	-2.6%	
O=C(NNC(=O)C(O)c1ccccc1)NC1CCCCC1 (stereo not drawn)	12.7%	
CC(OC(=O)c1ccc([N+](=O)[O-])cc1)C(=O)NCC1CCCCC1 (stereo not drawn)	-7.4%	
CC(=O)OCC(=O)C1(O)CCC2C3CC(C)C4=CC(=O)CCC4(C)C3C(O)CC21C (stereo not drawn)	7.93%	
CCc1cc2c(N3CCN(c4nnc(CC)s4)CC3)ncnc2s1		7.08 µM (active)
COc1cc(OC)cc(C(=O)NNC(=O)CNC(=O)c2ccc(Br)o2)c1	10.2%	

Compound	activity change, negative = inhibition	Potency
CCc1cc2c(NC(Cc3ccccc3)C(=O)O)ncnc2s1 (stereo not drawn)	8.03%	
CC(OC(=O)c1ccc(S(=O)(=O)N2CCOCC2)cc1)c1ccccc1 (stereo not drawn)	-17%	
CC(OC(=O)c1cc2ccccc2[nH]1)C(=O)N(C)c1ccccc1 (stereo not drawn)	-6.2%	
C=C(C)CNc1cc(S(=O)(=O)N2CCOCC2)ccc1Oc1ccccc1	-4.73%	
COc1ccc(CCNC(=O)C(=O)NCC2OCCN2S(=O)(=O)c2ccc(OC)c(C)c2)cc1 (stereo not drawn)		15.8 µM (active)
CC(=O)Nc1ccc(OCC(O)CN2CCN(c3ccccc3Cl)CC2)cc1 (stereo not drawn)	3.6%	
COc1ccc(N2CCN(S(=O)(=O)c3cc4c5c(c3)C(C)C(=O)N5CCC4)CC2)cc1 (stereo not drawn)	0.733% [at 8.37 µM]	
COC(=O)C1CCN(C(=O)NC2CC(=O)N(c3ccc4c(c3)OCCO4)C2)CC1 (stereo not drawn)	7.38%	
CCOc1ccc(-n2c(O)c(/C=N/Nc3nnc(C)c(=O)[nH]3)c3ccccc3c2=O)cc1	13.9%	
CC1CCN(C(=O)COC(=O)c2cc(S(=O)(=O)N3CCOCC3)ccc2Cl)CC1	9.19%	
CCCCn1c(SCC(=O)N2CCC(C(=O)OCC)CC2)nc2cc(S(N)(=O)=O)ccc21	-7.54%	
Cc1csc(SCC(=O)N(c2ccccc2)C(C)C)n1	13.2%	
Cc1cc(OCCCCOc2ccc(C#N)cc2)ccc1[N+](=O)[O-]		8.91 µM (active)
COc1cc2[nH]c(=S)n(Cc3ccc(F)cc3)c(=O)c2cc1OC	-14.5%	
CCOc1ccc(C(O)Cn2c(=N)n(CCN3CCCCC3)c3ccccc32)cc1 (stereo not drawn)		10 µM (active)
CC1CC(C)CN(C(=O)COC(=O)c2ccc3ncsc3c2)C1 (stereo not drawn)	-5.2%	
CCc1ccc(C(=O)N2CCN(S(=O)(=O)c3sc(C(=O)O)c(C)c3C(=O)O)CC2)cc1	-13.4%	
Cc1ccc(-c2cc(=O)[nH]c(NCc3ccccc3)n2)cc1	12.1%	
COc1ccc(OC)c(NC(=O)c2sc3nc(C)cc(C)c3c2N)c1	20.2%	
CN(C)S(=O)(=O)c1cccc(NC(=O)COc2ccc3ccccc3c2)c1		22.4 µM (active)
CC(=O)OC1CCC2(C)C(=CCC3C4CC(=O)N(O)C(=O)C4(C)CCC32)C1 (stereo not drawn)	11.9%	
CC(=O)c1c(C)[nH]c(C(=O)N2CCN(S(=O)(=O)c3ccc(F)c(F)c3)CC2)c1C	19.1%	
CCN(Cc1cc2cc(C)ccc2[nH]c1=O)S(=O)(=O)c1ccccc1		11.2 µM (active)
CCCN(CC1CC1)C(=S)NC(=O)c1ccccc1Br	11.2%	
Cc1ccc(S(=O)(=O)N2CCN(Cc3cccc(C)c3O)CC2)cc1	13.1%	

Compound	activity change, negative = inhibition	Potency
CC1CCN(CCC(=O)Nc2ccccc2)CC1	4.3%	
CCN(CC(=O)NC(C)C)C(=O)c1cc(S(=O)(=O)N2CCCCC2)ccc1N1CCCCC1	26.8%	
CCN(C(=O)CSc1nnnn1-c1ccccc1OC)C1CCS(=O)(=O)C1 (stereo not drawn)	7.75%	
Cc1cc(NC(=O)CSc2nc3ccccc3n2CC(C)C)no1	-11.2%	
O=C(NCCS(=O)(=O)NCc1ccc(F)cc1)c1ccccc1	-2.73% [at 8.37 µM]	
CCc1cccc(NC(=O)COC(=O)c2cc(=O)c3ccccc3o2)c1	0.189%	
COc1ccc(CCNC(=O)c2ccc3c(c2)NC(=O)C(N2CCOCC2)S3)cc1OC (stereo not drawn)	-4.67%	
O=C(N/N=C/c1ccc(OC(=O)c2ccccc2Cl)cc1)c1ccc(O)cc1	-17.5%	
Cc1ccc(S(=O)(=O)N2[C@@H](c3cccc4ccccc34)C(C(=O)O)=C[C@H]2C(C)(C)C)cc1	10.4%	
Cc1cccc(NC(=O)CN2CCN(CC(=O)NCC3(N4CCCCC4)CCCCC3)CC2)c1C	6.26%	
O=C(CN1CCN(S(=O)(=O)c2ccc(Cl)s2)CC1)N1CCCCC1	3.28%	
c1ccc2cc(CCCc3cc4ccccc4cn3)ncc2c1	-5.19%	
Cc1cc2c(cc1C)NC1(C[C@H]3CCC(=O)N4CC[C@@H](C1)[C@@H]34)C(=NC(C)(C)CC(C)(C)C)N2 (stereo partly drawn)	-6.36%	
COc1ccc(OC)c(NC(=O)c2ccc3c(c2)C(=O)N(c2ccc(OC(C)=O)cc2)C3=O)c1	10.5%	
Cn1cc(/C=C/c2nc3ccccc3c(=O)n2-c2cccc([N+](=O)[O-])c2)c2ccccc21	1.56%	
CCn1ccnc1CN(C)C(=O)c1cc(COc2ccc(-n3cncn3)cc2)on1	-21%	
CC(=O)c1c(OCC(=O)N(C)C2CCCCC2)ccc2c(C)cc(=O)oc12	-5.03%	
N#C/C(=C\c1ccc(-c2cccc([N+](=O)[O-])c2)o1)C(=O)NCCN1CCOCC1		14.1 µM (active)
CN(Cc1ccc(CNC[C@H]2O[C@@H](n3cnc4c(N)ncnc43)[C@H](O)[C@@H]2O)o1)S(C)(=O)=O	35.2%	
CCOC(=O)c1c(-c2ccccc2)oc2ccc(OC(=O)N(C)C)cc12		10 µM (active)
CCCCOc1ccc(C(=O)NCC(=O)OCC(=O)c2c(N)n(C)c(=O)n(C)c2=O)cc1	8%	
O=C(O)C(=Cc1ccccc1[N+](=O)[O-])c1ccccc1	5.61%	
CCOc1cc(C(=O)N(Cc2ccccc2)c2ccc(C)cc2)ccc1OCC(=O)N1CCOCC1	-5.74%	
CCC(=O)N1CCc2cc(Br)c(S(=O)(=O)NCCN3CCCCC3CC)cc21 (stereo not drawn)	0.826%	
COc1ccc(NC(=O)N(C)C[C@H]2Oc3ccc(NC(=O)C4CC4)cc3C(=O)N([C@H](C)CO)C[C@@H]2C)cc1	-1.35%	

Compound	activity change, negative = inhibition	Potency
CCc1ccccc1NC(=O)NCCN1CCCCC1	-6.99%	
COc1cc(C(=O)NCc2ccncc2)cc(Br)c1OCc1ccccc1		10 µM (active)
Cc1ccc(N(Cc2cc(=O)[nH]c3ccccc23)C(=O)CCl)cc1		11.2 µM (active)
CCOc1ccc(-n2c(SCC(=O)Nc3ccc(OC)cc3)nc3sc4c(c3c2=O)CCN(C)C4)cc1		11.2 µM (active)
COc1ccc(/C=C/C(=O)OCC(=O)N2CCN(S(=O)(=O)c3ccc(C)cc3C)CC2)cc1OC	0.143%	
CSCCC(NC(=O)c1ccco1)C(=O)NCCc1ccc(F)cc1 (stereo not drawn)	6%	
COc1ccccc1N1CCN(C(=O)C2Cc3ccccc3CN2C(=O)c2ccco2)CC1 (stereo not drawn)	24%	
COCCN(C(=O)CC1CCCCC1)c1c(N)n(CC(C)C)c(=O)[nH]c1=O	2.89%	
COc1ccc(CCN2CC(C(=O)OCC(=O)NCc3ccccc3Cl)CC2=O)cc1OC (stereo not drawn)	-7.78%	
Cc1cc(C)cc(C(=O)NCCN2CCOCC2)c1	25.1%	
N=C1C(c2nc3ccccc3[nH]2)=C(O)CN1NC(=O)c1c[nH]c2ccccc12	6.25%	
NS(=O)(=O)c1ccc(CCNC(=O)CCCn2c(SCC(=O)N3CCCC3)nc3ccsc3c2=O)cc1		2 µM (active)
O=C(N[C@@H](Cc1ccccc1)C(=O)OCc1ccccc1)c1nc[nH]c1C(=O)NC1CCNCC1	16.1%	
COc1nc(NC2CCCCC2)nc(N2CCCCCC2)n1	-16.6%	
COc1ccc2[nH]c3c(c2c1)CCN1C(=O)C(CC(=O)NCCc2ccccn2)C[C@H](C(=O)N2CCOCC2)[C@@]31C (stereo partly drawn)	-4.93%	
CC(=O)Nc1ccc(S(=O)(=O)Nc2nc(-c3ccc(C(C)(C)C)cc3)cs2)cc1	15.6%	
Oc1ccc(-c2nnc(Nc3ccccc3)c3ccccc23)cc1	4.1%	
CCc1cccc(CC)c1NC(=S)Nc1ccc2cn[nH]c2c1	-0.0519%	
COc1cnc(-c2ccccn2)nc1Oc1ccc(C(C)(C)C)cc1		10 µM (active)
CCC(C)N1C(=S)SC(C)(C)C1N(O)C(=O)NC1CCCCC1 (stereo not drawn)	23%	
O=S(=O)(O)c1nc2ccccc2n1Cc1ccc(Cl)cc1	28.9%	
C(#CCN1CCOCC1)CCCN1CCOCC1	2.92%	
CC(C)CCn1c(CN(C)Cc2ccccc2)nc2c1c(=O)n(C)c(=O)n2C	-26.5%	
